Data taken from PubChem BioAssay.
Results with a measured potency or affinity are listed apart. Results filed as inconclusive are left out. Unmarked numbers belong to inactive results. How the calls were made is not given here.

Experiment: general cell-killing toxicity readout – plate reader, dry powder samples, cytotoxicity control for PAX8 inhibitor project, dose response (AID 743021)
Conditions: cell line, non-specific cytotoxicity counter-screen; series mostly up to 35 µM; activity change, negative = cytotoxicity: at the top concentration

| SMILES | activity change, negative = cytotoxicity [%] |
| --- | --- |
| COc1ccc(S(=O)(=O)Nc2ccc3c(c2)CC(=O)N([C@H](C)CO)C[C@H](C)[C@@H](CN(C)Cc2ccc(-c4ccccc4)cc2)O3)cc1 | -16.5 |
| C[C@H]1CCCCO[C@@H](CN(C)C(=O)Nc2ccc(C(F)(F)F)cc2)[C@@H](C)CN([C@@H](C)CO)C(=O)c2cc(NS(=O)(=O)c3cn(C)cn3)ccc2O1 | 8.39 |
| Cc1ccc(S(=O)(=O)Nc2ccc3c(c2)C(=O)N([C@@H](C)CO)C[C@@H](C)[C@H](CN(C)S(=O)(=O)c2ccc(Cl)cc2)OCCCC[C@@H](C)O3)cc1 | -0.17 |
| Cc1ccc(S(=O)(=O)Nc2ccc3c(c2)C(=O)N([C@H](C)CO)C[C@H](C)[C@@H](CN(C)S(=O)(=O)c2cccs2)OCCCC[C@H](C)O3)cc1 | 8.81 |
| C[C@H](CO)N1C[C@H](C)[C@@H](CN(C)Cc2ccc(Cl)c(Cl)c2)OCCCC[C@H](C)Oc2ccc(NS(=O)(=O)c3ccccc3)cc2C1=O | -8.25 |
| C[C@@H]1CCCCO[C@@H](CN(C)C(=O)Cc2ccccc2)[C@@H](C)CN([C@@H](C)CO)C(=O)c2cc(NC(=O)Nc3ccc(C(F)(F)F)cc3)ccc2O1 | 16.9 |
| O=C(C[C@H]1CC[C@H]2[C@@H](COC[C@@H](O)CN2S(=O)(=O)c2ccccc2Cl)O1)N1CCC(Cc2ccccc2)CC1 | -20.7 |
| C[C@@H]1CCCCO[C@@H](CN(C)C(=O)NC2CCCCC2)[C@H](C)CN([C@@H](C)CO)C(=O)c2cc(NC(=O)Nc3ccc(C(F)(F)F)cc3)ccc2O1 | 3.52 |
| Cc1noc(C)c1NC(=O)Nc1cccc2c1O[C@H](CN(C)Cc1ccc(C(F)(F)F)cc1)[C@H](C)CN([C@@H](C)CO)C2=O | 0.757 |
| C[C@@H]1CN([C@H](C)CO)S(=O)(=O)c2ccc(C#Cc3cccc(F)c3)cc2O[C@@H]1CN(C)C(=O)NC1CCCCC1 | 1.89 |
| C[C@@H]1CN([C@@H](C)CO)C(=O)Cc2cc(NC(=O)Nc3ccc(C(F)(F)F)cc3)ccc2O[C@H]1CN(C)Cc1ccc(Cl)c(Cl)c1 | -5.09 |
| C[C@H]1CN([C@@H](C)CO)C(=O)Cc2cc(NC(=O)Nc3ccc(C(F)(F)F)cc3)ccc2O[C@H]1CN(C)C(=O)Nc1ccc(C(F)(F)F)cc1 | 7.02 |
| C[C@@H]1CCCCO[C@@H](CN(C)C(=O)C2CCCCC2)[C@H](C)CN([C@H](C)CO)C(=O)c2cc(NC(=O)Nc3ccc(F)cc3)ccc2O1 | -14.3 |

Experiment: IGROV1 cell killing – plate reader, dry powder samples, PAX8 inhibitor project, dose response (AID 743043);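 further: more negative means fewer viable cells or more cytotoxicity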
Conditions: IGROV1 ovarian cancer cell cytotoxicity; series mostly up to 35 µM; activity change, negative = cytotoxicity: at the top concentration

| SMILES | activity change, negative = cytotoxicity |
| --- | --- |
| CC(C)NC(=O)N1Cc2cc(C(=O)NCC(F)(F)F)nc(-c3cccc(-c4cc5ccccc5o4)c3)c2[C@H]1CCO | -21% |
| C[C@@H]1CN([C@@H](C)CO)C(=O)c2cc(NC(=O)Nc3cccc4ccccc34)ccc2O[C@@H]1CN(C)Cc1ccc2c(c1)OCO2 | -2.56% |
| C[C@@H]1CN([C@H](C)CO)C(=O)c2cc(NS(=O)(=O)c3ccc(F)cc3)ccc2O[C@@H](C)CCCCO[C@H]1CN(C)Cc1ccccc1 | 7.98% |
| N#C[C@H]1[C@H](c2ccc(C#CC3CCCCC3)cc2)[C@H](CO)N1C(=O)Nc1ccc(F)cc1 | -27% [at 30 µM] |
| N#Cc1cccc(-c2ccc3c(c2)[C@@H]2[C@@H](CCN2S(=O)(=O)c2ccc(F)cc2)[C@@H](CO)N3)c1 | -4.7% |
| CCCN(C)C[C@H]1OCCCC[C@@H](C)Oc2ccc(NC(=O)c3ccccc3)cc2C(=O)N([C@H](C)CO)C[C@H]1C | 8.49% |
| C[C@H]1CCCCO[C@H](CN(C)S(=O)(=O)c2ccc(Cl)cc2)[C@@H](C)CN([C@@H](C)CO)C(=O)c2cc(NS(=O)(=O)c3ccc(F)cc3)ccc2O1 | 4.81% |
| C[C@@H]1CCCCO[C@@H](CN(C)Cc2ccc(Cl)c(Cl)c2)[C@H](C)CN([C@@H](C)CO)C(=O)c2cc(NC(=O)Nc3ccccc3)ccc2O1 | -13.5% |
| C[C@@H]1CN([C@H](C)CO)C(=O)c2cc(NS(=O)(=O)c3ccc(Cl)cc3)ccc2O[C@@H](C)CCCCO[C@H]1CN(C)C(=O)C1CCCCC1 | -3.19% |
| C[C@H]1CCCCO[C@@H](CN(C)S(=O)(=O)c2cccs2)[C@@H](C)CN([C@@H](C)CO)C(=O)c2cc(NS(=O)(=O)c3ccc(Cl)cc3)ccc2O1 | -28.2% |
| C[C@@H]1CN([C@H](C)CO)C(=O)c2cc(NC(=O)Nc3ccc(F)cc3)ccc2O[C@@H](C)CCCCO[C@H]1CN(C)S(=O)(=O)c1ccc(F)cc1 | 2.4% |
| C[C@H](CO)N1C[C@H](C)[C@@H](CN(C)Cc2ccc(Cl)c(Cl)c2)OCCCC[C@H](C)Oc2ccc(NC(=O)Nc3ccc(C(F)(F)F)cc3)cc2C1=O | 13.7% |
| CC(C)CC#Cc1ccc([C@@H]2[C@@H](CO)N3CCCCN(S(=O)(=O)c4ccc(F)cc4)C[C@H]23)cc1 | 2.13% |
| Cc1noc(C)c1S(=O)(=O)Nc1ccc2c(c1)C(=O)N([C@@H](C)CO)C[C@H](C)[C@H](CN(C)C(=O)Nc1ccc(C(F)(F)F)cc1)OCCCC[C@H](C)O2 | -37.4% |
| COc1cccc(S(=O)(=O)N2CC[C@@H]3[C@H](CO)Nc4ccc(C5=CCCCC5)cc4[C@@H]32)c1 | -4.62% |
| Cc1noc(C)c1S(=O)(=O)N(C)C[C@H]1OCCCC[C@@H](C)Oc2ccc(NS(=O)(=O)c3ccc(Cl)cc3)cc2C(=O)N([C@@H](C)CO)C[C@H]1C | -20.8% |
| Cc1ccc(S(=O)(=O)N(C)C[C@@H]2OCCCC[C@H](C)Oc3ccc(NS(=O)(=O)c4ccc(Cl)cc4)cc3C(=O)N([C@H](C)CO)C[C@H]2C)cc1 | 8.14% |
| C[C@@H]1CN([C@H](C)CO)C(=O)c2cc(NS(=O)(=O)c3ccc(F)cc3)ccc2O[C@@H](C)CCCCO[C@@H]1CN(C)CC1CCCCC1 | -15.1% |
| C[C@@H]1CN([C@H](C)CO)C(=O)c2c(c3ccccc3n2C)-c2ccccc2CO[C@H]1CN(C)S(=O)(=O)c1cccc(F)c1 | -18.2% |
| C[C@@H]1CN([C@@H](C)CO)C(=O)Cc2cc(NC(=O)Nc3ccc(C(F)(F)F)cc3)ccc2O[C@H]1CN(C)S(=O)(=O)c1ccc(F)cc1 | 11.5% |

| SMILES | activity change, negative = cytotoxicity |
| --- | --- |
| O=C(Nc1ccc(F)cc1)N1CCCCN2[C@@H](CO)[C@@H](c3ccc(-c4cccc(F)c4)cc3)[C@@H]2C1 | -0.845% |
| O=C(CN1C(=O)c2ccccc2S1(=O)=O)c1ccccc1Cl | 16.7% [at 50 µM] |
| C[C@H](CO)N1C[C@H](C)[C@H](CN(C)Cc2ccc(Cl)c(Cl)c2)OCCCC[C@H](C)Oc2ccc(NC(=O)Nc3ccccc3)cc2C1=O | -14% |
| C[C@@H]1CN([C@@H](C)CO)C(=O)c2cccc(NC(=O)c3ccncc3)c2O[C@@H]1CN(C)S(=O)(=O)c1cccs1 | 8.03% |
| CCSCCc1nnc(NC(=O)Nc2cccc(C(F)(F)F)c2)s1 | 9.36% [at 50 µM] |
| Cc1cccc(S(=O)(=O)N2C[C@@H](O)COC[C@@H]3O[C@@H](CC(=O)Nc4ccc(-c5ccccc5)cc4)CC[C@H]32)c1 | -0.23% |
| C[C@@H]1CCCCO[C@H](CN(C)C)[C@H](C)CN([C@H](C)CO)C(=O)c2cc(NC(=O)Nc3cccc4ccccc34)ccc2O1 | 14.5% |
| COc1ccc(S(=O)(=O)Nc2ccc3c(c2)CC(=O)N([C@H](C)CO)C[C@H](C)[C@@H](CN(C)Cc2ccc(-c4ccccc4)cc2)O3)cc1 | 9.97% |
| C[C@H]1CCCCO[C@@H](CN(C)C(=O)Nc2ccc(C(F)(F)F)cc2)[C@@H](C)CN([C@@H](C)CO)C(=O)c2cc(NS(=O)(=O)c3cn(C)cn3)ccc2O1 | -24.9% |
| Cc1ccc(S(=O)(=O)Nc2ccc3c(c2)C(=O)N([C@@H](C)CO)C[C@@H](C)[C@H](CN(C)S(=O)(=O)c2ccc(Cl)cc2)OCCCC[C@@H](C)O3)cc1 | -7.13% |
| Cc1ccc(S(=O)(=O)Nc2ccc3c(c2)C(=O)N([C@H](C)CO)C[C@H](C)[C@@H](CN(C)S(=O)(=O)c2cccs2)OCCCC[C@H](C)O3)cc1 | 16.6% [at 16 µM] |
| C[C@H](CO)N1C[C@H](C)[C@@H](CN(C)Cc2ccc(Cl)c(Cl)c2)OCCCC[C@H](C)Oc2ccc(NS(=O)(=O)c3ccccc3)cc2C1=O | -25.2% |
| C[C@@H]1CCCCO[C@@H](CN(C)C(=O)Cc2ccccc2)[C@@H](C)CN([C@@H](C)CO)C(=O)c2cc(NC(=O)Nc3ccc(C(F)(F)F)cc3)ccc2O1 | 15.6% |
| O=C(C[C@H]1CC[C@H]2[C@@H](COC[C@@H](O)CN2S(=O)(=O)c2ccccc2Cl)O1)N1CCC(Cc2ccccc2)CC1 | 12.6% |
| C[C@@H]1CCCCO[C@@H](CN(C)C(=O)NC2CCCCC2)[C@H](C)CN([C@@H](C)CO)C(=O)c2cc(NC(=O)Nc3ccc(C(F)(F)F)cc3)ccc2O1 | -8.61% |
| Cc1noc(C)c1NC(=O)Nc1cccc2c1O[C@H](CN(C)Cc1ccc(C(F)(F)F)cc1)[C@H](C)CN([C@@H](C)CO)C2=O | 5.33% |
| C[C@@H]1CN([C@H](C)CO)S(=O)(=O)c2ccc(C#Cc3cccc(F)c3)cc2O[C@@H]1CN(C)C(=O)NC1CCCCC1 | -17.6% |
| C[C@@H]1CN([C@@H](C)CO)C(=O)Cc2cc(NC(=O)Nc3ccc(C(F)(F)F)cc3)ccc2O[C@H]1CN(C)Cc1ccc(Cl)c(Cl)c1 | 16.5% |
| C[C@H]1CN([C@@H](C)CO)C(=O)Cc2cc(NC(=O)Nc3ccc(C(F)(F)F)cc3)ccc2O[C@H]1CN(C)C(=O)Nc1ccc(C(F)(F)F)cc1 | -0.99% |
| C[C@@H]1CCCCO[C@@H](CN(C)C(=O)C2CCCCC2)[C@H](C)CN([C@H](C)CO)C(=O)c2cc(NC(=O)Nc3ccc(F)cc3)ccc2O1 | -12.2% |
